Bioassay records deposited in PubChem BioAssay by National Center for Advancing Translational Sciences (NCATS).
IL1B secr inh – inflammasome signaling inhibition, IL-1 beta readout; THP-1 LPS/ATP IL-1B secretion, AlphaLISA, 16 h; stronger effect = lower value; activity change, % at 57.5 µM; actives 4.7% (n = 360,000); in the data active means activity change below about -50%; inconclusive means mostly about -30% to -49%
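THP-1 cells pretreated 1 hr with compounds (up to 57.5 uM final), then stimulated with LPS (250 ng/mL final) plus ATP (1.25 mM final); secreted IL-1B measured by AlphaLISA after 16 hr, decreased signal indicating inhibition.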
VP16 counter – counter-screen for ROR gamma inhibitors: Gal4-VP16 reporter. Drosophila S2 Gal4-VP16 UAS-luciferase, luminescence, 20 h. Potency, µM (doses to about 53.6 µM), without a hit: top-dose activity, negative = inhibition, actives largely listed as inhibitors. actives 3.5% (n = 310,000). AID 2546;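 further: Gal4-VP16 expression switched on by copper sulfate through the metallothionein promoter; potency means the concentration at half of the fitted maximal effect; nearly all actives have a fitted effect of over 50% in size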
TDP1 cell noCPT – qHTS for Inhibitors of human tyrosyl-DNA phosphodiesterase 1 (TDP1): qHTS in cells in absence of CPT; Potency, µM (top dose mostly 46.2 µM), for the others: top-dose activity change, negative = growth inhibition, hits mostly inhibitors; actives 15% (n = 420,000); DT40 Tdp1-/- hTDP1 cells, no CPT, ATP luminescence, 48 h; further: potency means the concentration at half of the fitted maximal effect; nearly all actives have a fitted effect of over 55% in size
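Growth of hTDP1-complemented DT40 Tdp1-knockout cells is measured by ATP luminescence after at least 48 hr compound exposure at 37 °C, with DMSO substituting for the 20 nM CPT used in the parallel screen.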
RORg inh – ROR gamma (mouse) transcription inhibition. P51450. Drosophila S2 Gal4-RORgamma UAS-luciferase reporter, 20 h. Potency, µM (series often up to 53.6 µM), without a hit: top-dose activity change, negative = inhibition, usual class: inhibitors. actives 5.4% (n = 310,000). AID 2551; further: potency means the concentration at half of the fitted maximal effect; nearly all actives have a fitted effect of over 60% in size
Target sequence (P51450 whole entry, looked up, the tested form may be a part): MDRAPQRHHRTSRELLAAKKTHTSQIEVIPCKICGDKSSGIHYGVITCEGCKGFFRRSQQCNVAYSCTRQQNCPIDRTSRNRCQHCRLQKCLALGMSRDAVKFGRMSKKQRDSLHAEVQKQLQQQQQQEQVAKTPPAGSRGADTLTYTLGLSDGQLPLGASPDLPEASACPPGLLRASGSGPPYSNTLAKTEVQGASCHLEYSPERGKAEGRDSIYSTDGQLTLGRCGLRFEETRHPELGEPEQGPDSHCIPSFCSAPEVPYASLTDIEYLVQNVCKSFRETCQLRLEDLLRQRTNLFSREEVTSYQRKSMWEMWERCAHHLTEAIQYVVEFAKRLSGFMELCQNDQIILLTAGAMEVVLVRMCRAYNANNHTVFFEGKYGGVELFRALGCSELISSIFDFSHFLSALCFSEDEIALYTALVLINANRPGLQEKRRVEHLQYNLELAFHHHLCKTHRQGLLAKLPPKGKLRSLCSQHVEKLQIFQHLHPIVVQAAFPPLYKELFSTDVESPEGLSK
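A Gal4/UAS one-hybrid system in insect cells: metallothionein-promoter Gal4–ROR gamma fusion plus Photinus luciferase reporter. Copper sulfate 700 uM final, 20 hr ambient incubation, luminescent detection after 10 min with reagent.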
ELG1 DNA repair – inhibitors of ELG1-dependent DNA repair in HEK293T cells; HEK293T ELG1-luciferase reporter, luminescence, 16 h; DNA damage induced by 5-fluorouridine; actives 2.3% (n = 330,000); Potency, µM (titrated, usually from 46.1 µM), inactives show at the highest dose activity change, negative = inhibition, usual class: inhibitors; AID 504467; further: potency means the concentration at half of the fitted maximal effect; nearly all actives have a fitted effect of over 55% in size
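Cells (2,000 per well) received 5-fluorouridine plus test compound or DMSO and were incubated 16 hr at 37 °C, 5% CO2. Luciferase activity was read by luminescence 30 min after ONE-Glo addition; signal suppression marked inhibition of damage-induced ELG1 function.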
DT40 TDP1 CPT – growth inhibition of DT40 Tdp1-/-;hTDP1 cells with camptothecin (screen for TDP1 inhibitors); chicken DT40 Tdp1-/-;hTDP1 cells + 20 nM CPT, ATP luminescence, 48 h; AID 686979; actives 12% (n = 420,000); Potency, µM (highest dose often 46.2 µM), for inactives: at the highest dose activity change, negative = growth inhibition, actives largely listed as inhibitors; further: potency means the concentration at half of the fitted maximal effect; nearly all actives have a fitted effect of over 55% in size
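Cell growth measured by CellTiter-Glo luminescence after a minimum 48 h, 37 C compound exposure with 20 nM CPT in Tdp1-knockout DT40 cells stably expressing hTDP1, seeded 400/well; qHTS titration format.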
The depositor's hits bear a star; u = inconclusive; x = no result given; [ ] = dose if it differs, or a comment. This is a sample that favours compounds with a hit; in the whole collection about 21% have one here. Unless noted, the call rests on the fitted dose curve; in most records, active means well fitted curve in the direction sought with a large enough effect; inconclusive means small, poorly fitted or top-dose-only effect, or another doubt; inactive means no such curve, though single readings can be large; an effect the other way counts as inactive or inconclusive. On the % scale 0 is the no-effect control and ±100 the full control effect.

SMILES | IL1B secr inh | VP16 counter | TDP1 cell noCPT | RORg inh | ELG1 DNA repair | DT40 TDP1 CPT
CCc1cccc(NC(=O)C(NS(=O)(=O)c2ccc3nc(C)sc3c2)C(C)C)c1 (stereo not drawn) | x | x | -18.6% | x | x | -7.5%
O=C(Nc1ccccc1)C(Cc1ccccc1)c1ccccc1 (stereo not drawn) | -8.4 | x | -23.4% | x | x | u
O=c1oc(=S)oc2c1[C@H](c1ccc(Cl)cc1)O[C@H](C1CCCC1)C2 | 27.8 | x | 23.1µM* | x | x | u
Cc1ccc(NC(=O)Cn2c(O)c(N=NC(N)=S)c3ccccc32)cc1 | 5.5 | u | u | u | 4.6% | u
COc1ccc(OC)c2cc3ccccc3cc12 | 0.0 | x | 0.92µM* | x | x | 0.731µM*
COc1ccc(-c2cc3nc(NCCCN(C)C)n(C)c(=O)c3s2)c(C)c1 | -20.7 | x | u | x | x | u
Cc1cccc(C)c1OCC(O)CN1CCN(c2ccccc2)CC1 (stereo not drawn) | 32.8 | -3.7% | u | -4.5% | -2.0% | u
Cc1ccc2c(c1)C=CC(C#N)N2C(=O)c1ccccc1 (stereo not drawn) | 53.3 | -9.5% | 1.84µM* | -10.5% | 1.0% | 1.64µM*
Fc1cccc(Cc2c(-c3cccc(Br)c3)nc3ccc(Br)cn23)c1 | 34.6 | x | u | x | x | -29.2%
COc1ccc(S(=O)(=O)N2CCOCC2)cc1NC(=O)c1c(-c2ccccc2)noc1C | -18.7 | x | -21.7% | x | u | 2.9%
Cc1ccc(S(=O)(=O)NC2c3cccc4cccc(c34)C2Sc2n[nH]c(N)n2)cc1 (stereo not drawn) | -0.5 | 1.0% | 16.4µM* | 34.8% | -22.3% | 20.6µM*
NC(=O)c1cccc(Nc2nc(C(N)CCc3ccccc3)cs2)n1 (stereo not drawn) | 0.0 | x | 2.91µM* | x | x | 2.06µM*
O=C(Nc1cccnc1)C1Cc2c(-c3cccc(F)c3)ccnc2O1 (stereo not drawn) | -14.5 | x | u | x | x | u
CCCCCCCCCCCCCCCC[n+]1ccc(/C=N/O)cc1 | -100.1* | 7.08µM* | 1.64µM* | u | u | 1.64µM*
CCOC(=O)N1CCc2c(sc3c2c(=O)n(-c2ccc(CC)cc2)c(=O)n3Cc2cccc(OC)c2)C1 | x | x | u | x | x | 13µM*
COc1cccc2sc3cc(NCc4ccc(C)o4)ccc3c(=O)c12 | -24.2 | x | -29.0% | x | u | u
Cc1cc(N2CCOCC2)nc2ccc(NC(=O)CCC(=O)N3CCCC(C)C3)cc12 (stereo not drawn) | -1.5 | -24.3% | -27.9% | -10.6% | u | -4.5%
CC(C)c1ccc(S(=O)(=O)N2CCN(C(=S)NCc3ccco3)CC2)cc1 | 0.0 | -13.5% | u | -4.4% | -4.0% | 14.6µM*
COc1ccc(C#Cc2cccc(-c3nc(C(=O)NCCCN4CCOCC4)cc4c3[C@H](CCO)N(S(=O)C(C)(C)C)C4)c2)cc1OC (stereo partly drawn) | -26.6 | x | 23.1µM* | x | x | u
Nc1ccc(-c2ccc3ccccc3n2)cc1 | x | 11.2µM* | x | -19.6% | x | x
CCOC(=O)c1ccc(NC(=O)CC2C(=O)N(c3ccc(F)cc3)C(=O)N2Cc2ccc(C)cc2)cc1 (stereo not drawn) | x | x | u | x | x | 16.4µM*
O=C(c1ccncc1)N1CCc2ccccc2C1 | 0.0 | -0.1% | 1.3% | 9.1% | 22.5% | 8.5%
CCOC(=O)c1cnc2c(C)cc(Cl)cc2c1NCCCN1CCOCC1 | -73.2* | x | u | x | -18.4% | -24.6%
CCOC(=O)c1cc(-c2ccccc2)n(CC(=O)Nc2cccc(OC)c2)c1C | -16.2 | -25.6% | 5.8µM* | -21.9% | 5.6% | u
CN(c1cccc(NC(=O)c2ccc(Cl)c(S(=O)(=O)Nc3ccccc3)c2)c1)S(C)(=O)=O | -7.8 | 2.9% | 16.4µM* | -10.5% | u | u
SMILES | IL1B secr inh | VP16 counter | TDP1 cell noCPT | RORg inh | ELG1 DNA repair | DT40 TDP1 CPT
CN(C(=O)CSc1nc2ccccc2n1Cc1cccc(C(F)(F)F)c1)c1ccccc1 | x | x | 16.4µM* | x | x | 18.4µM*
CN(C(=O)c1cccc(NC(=O)Cc2ccc(NC(=O)C3CCCN(C(=O)C4CCC4)C3)cc2)c1)C1CCCC1 (stereo not drawn) | 6.6 | x | u | x | x | u
Cc1ccc(Sc2c(O)c3ccccc3n(C)c2=O)cc1 | 3.8 | -2.1% | 13.7% | -4.3% | -28.8% | -25.8%
COc1ccc(-c2sc3ccccc3c2/C=C/c2ccncc2)cc1 | -4.2 | x | 16.4µM* | x | u | u
CCC(C)NC(=O)C1CCCN(C(=O)Nc2ccc(F)cc2)C1 (stereo not drawn) | 35.5 | 1.4% | -12.3% | 3.3% | -1.8% | -0.7%
CCc1ccc(C2=NN(C(=O)OC)C(O)(C(F)(F)F)C2)cc1 (stereo not drawn) | 5.0 | u | -17.5% | 11.2µM* | u | 1.4%
Cc1cc(-c2ccnc(-n3ncc(C(=O)N(C)Cc4nccs4)c3C)n2)c(C)s1 | x | x | u | x | x | -2.8%[9.04 µM]
O=c1c2ccccc2nc2c3ccccc3cnn12 | 0.0 | 12.4% | u | -15.1% | u | u
CNC(=S)Nc1ccc(Nc2ccccc2)cc1 | -2.6 | -1.5% | -18.1% | 11.2µM* | u | -26.0%
CCc1nc(SCC(=O)c2ccc(Cl)s2)c2oc3ccccc3c2n1 | 2.1 | 3.3% | -25.1% | -8.1% | -6.6% | -25.9%
O=C1CCCCC1C(Nc1ccc(Br)cc1)c1ccccc1 (stereo not drawn) | -71.8* | -5.4% | 0.6% | -16.6% | 2.1% | 2.3%
COc1ccc(N(CC(=O)Nc2ccc3c(c2)OCO3)S(=O)(=O)c2ccccc2)c(OC)c1 | -17.3 | 2.3% | 18.4µM* | 6.4% | 14.6µM* | 20.6µM*
Cc1ccccc1NC(=O)COC(=O)c1ccc(C)c(S(=O)(=O)N2CCCCC2)c1 | -17.4 | x | u | x | x | u
Cc1ccccc1C(=O)N(C)[C@H]1C[C@H]2c3[nH]c4ccccc4c3CCN2C[C@H]1[C@H](C)O | 0.0 | x | u | x | x | u
Cc1ccc(C)c(CSc2ccc3nnc(-c4ccccn4)n3n2)c1 | -70.2* | -14.5% | u | -11.9% | u | u
COc1cccc(N2CC(O)=C(c3nc4ccccc4c(=O)[nH]3)C2=N)c1 | 3.6 | u | 1.16µM* | 41.1% | u | 1.46µM*
